Test [1] is described as follows: antimalarial activity against Dd2 strain (AID 2302;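 active means growth inhibition above 50% at the single 2 µM test dose, taken to imply half-maximal potency below 2 µM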;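 further: 0% = DMSO untreated growth and 100% = chloroquine plus artemisinin killed control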). Particulars: P. falciparum Dd2 in RBCs, LDH growth readout, 72 h; at 2 µM; stronger effect = higher value.
Test [2] in a line: HepG2 cytotoxicity, primary screen, cytotoxicity control for P. falciparum antimalarial project, cell-based, ATP luminescence (AID 2303;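 active means inhibition above 50%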;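 further: 0% = DMSO wells and 100% = digitonin-killed cells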). The settings on record: HepG2 viability, 24-48 h, at 10 µM, stronger effect = higher value.
In test [3] the target is L-lactate dehydrogenase (Plasmodium falciparum (isolate CDC / Honduras)) (UniProt Q27743). The experiment in a line: PfLDH activity inhibition – cell lysate, 3D7 strain, counter-screen for P. falciparum growth inhibition project (AID 2304).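 Further: 0% = vehicle and 100% = reference inhibitor.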 The settings on record: P. falciparum 3D7 crude extract, LDH APAD/NBT absorbance; at 2 µM; stronger effect = higher value.
A short description of test [4]: inhibition of 3D7 malaria parasite growth – strain 3D7 (AID 2306).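 Further: 0% = DMSO wells and 100% = chloroquine plus artemisinin control wells.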 Particulars: P. falciparum 3D7 erythrocytic growth, LDH absorbance, 72 h; at 2 µM; stronger effect = higher value.
Test [5] deals with Calcium-dependent protein kinase 1 (Plasmodium falciparum (isolate 3D7)) (UniProt P62344). The experiment in a line: PfCDPK1 kinase inhibitors, biochemical, TCAMS library (AID 1159585; cut-off not given, nearly all actives have IC50 up to about 0.98 µM;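 further: inhibitors leave more ATP so luminescence rises with inhibition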). The settings on record: recombinant PfCDPK1, Kinase-Glo ATP depletion luminescence.
In test [6] the target is Plasmodium falciparum protein kinase 6 (PK6, PF3D7_1337100) (UniProt Q8IDW1). The experiment in a line: PfPK6 kinase inhibitors, biochemical, TCAMS library (AID 1159586). Particulars: recombinant PfPK6, Kinase-Glo ATP depletion luminescence. A general note: Kinase-Glo reads ATP consumption through a luciferase reaction.
For test [7], the target named is Protein kinase 7 (PK7), Plasmodium falciparum 3D7 (PF3D7_0213400) (UniProt Q7YTF7). In words: inhibition of Plasmodium PK7 catalytic activity – biochemical, TCAMS antimalarial set, Kinase-Glo luminescence (AID 1159587). Particulars: recombinant PfPK7, Kinase-Glo ATP depletion luminescence.
For test [8], the target named is Calcium-dependent protein kinase 4 (Plasmodium falciparum (isolate 3D7)) (UniProt Q8IBS5). In words: PfCDPK4 kinase inhibitors, biochemical, TCAMS library (AID 1159588; cut-off not given, nearly all actives have IC50 up to about 0.91 µM). Particulars: recombinant PfCDPK4, Kinase-Glo ATP depletion luminescence.

Unmarked numbers belong to inactive results. For part of these data: Results with a measured potency or affinity are listed apart. Calls of active or inactive are those of the source. Unless noted, how the calls were made is not given here.

Sequence of Calcium-dependent protein kinase 1 (Plasmodium falciparum (isolate 3D7)) (P62344 whole entry, looked up): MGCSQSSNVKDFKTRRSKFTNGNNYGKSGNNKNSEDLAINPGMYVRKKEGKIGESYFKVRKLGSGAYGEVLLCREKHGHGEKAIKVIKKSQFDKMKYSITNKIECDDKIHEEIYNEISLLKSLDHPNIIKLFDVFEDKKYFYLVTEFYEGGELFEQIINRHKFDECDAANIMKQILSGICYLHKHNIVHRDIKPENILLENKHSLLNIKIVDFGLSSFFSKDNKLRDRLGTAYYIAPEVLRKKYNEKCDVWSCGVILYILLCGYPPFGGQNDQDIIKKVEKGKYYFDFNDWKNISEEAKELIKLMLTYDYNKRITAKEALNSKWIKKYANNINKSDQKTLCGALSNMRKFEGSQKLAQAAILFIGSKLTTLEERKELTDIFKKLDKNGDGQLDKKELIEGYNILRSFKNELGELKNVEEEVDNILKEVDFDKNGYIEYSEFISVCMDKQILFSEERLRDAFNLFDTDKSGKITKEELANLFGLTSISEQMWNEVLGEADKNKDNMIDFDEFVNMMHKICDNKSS
Sequence of L-lactate dehydrogenase (Plasmodium falciparum (isolate CDC / Honduras)) (Q27743 whole entry, looked up): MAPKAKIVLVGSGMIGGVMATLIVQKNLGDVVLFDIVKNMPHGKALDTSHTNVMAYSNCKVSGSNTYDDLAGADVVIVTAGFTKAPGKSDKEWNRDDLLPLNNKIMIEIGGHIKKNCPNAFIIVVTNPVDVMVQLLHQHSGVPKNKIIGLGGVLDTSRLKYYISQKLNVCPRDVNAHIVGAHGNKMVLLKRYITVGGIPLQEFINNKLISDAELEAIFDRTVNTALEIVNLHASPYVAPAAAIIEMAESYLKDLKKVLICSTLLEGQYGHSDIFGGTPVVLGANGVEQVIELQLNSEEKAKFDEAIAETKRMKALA
Sequence of Protein kinase 7 (PK7), Plasmodium falciparum 3D7 (PF3D7_0213400) (Q7YTF7 1-343): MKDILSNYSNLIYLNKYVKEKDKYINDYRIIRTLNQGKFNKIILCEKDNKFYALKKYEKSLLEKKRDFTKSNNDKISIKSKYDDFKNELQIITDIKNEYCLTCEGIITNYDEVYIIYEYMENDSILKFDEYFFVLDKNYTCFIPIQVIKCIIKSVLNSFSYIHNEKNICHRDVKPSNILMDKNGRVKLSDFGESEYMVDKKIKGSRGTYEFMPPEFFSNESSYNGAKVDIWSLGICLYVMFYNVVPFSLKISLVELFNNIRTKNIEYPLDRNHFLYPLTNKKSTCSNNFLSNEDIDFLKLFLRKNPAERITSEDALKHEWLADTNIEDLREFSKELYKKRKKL
Sequence of Plasmodium falciparum protein kinase 6 (PK6, PF3D7_1337100) (Q8IDW1 1-305): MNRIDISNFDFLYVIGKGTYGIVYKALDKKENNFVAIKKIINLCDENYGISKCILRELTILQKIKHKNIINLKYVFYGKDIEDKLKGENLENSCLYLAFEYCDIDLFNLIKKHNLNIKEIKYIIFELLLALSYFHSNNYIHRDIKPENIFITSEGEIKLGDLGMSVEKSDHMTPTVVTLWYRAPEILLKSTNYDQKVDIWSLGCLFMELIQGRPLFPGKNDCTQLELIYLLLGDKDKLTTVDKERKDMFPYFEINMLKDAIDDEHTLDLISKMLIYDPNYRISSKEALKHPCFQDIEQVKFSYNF
Sequence of Calcium-dependent protein kinase 4 (Plasmodium falciparum (isolate 3D7)) (Q8IBS5 whole entry, looked up): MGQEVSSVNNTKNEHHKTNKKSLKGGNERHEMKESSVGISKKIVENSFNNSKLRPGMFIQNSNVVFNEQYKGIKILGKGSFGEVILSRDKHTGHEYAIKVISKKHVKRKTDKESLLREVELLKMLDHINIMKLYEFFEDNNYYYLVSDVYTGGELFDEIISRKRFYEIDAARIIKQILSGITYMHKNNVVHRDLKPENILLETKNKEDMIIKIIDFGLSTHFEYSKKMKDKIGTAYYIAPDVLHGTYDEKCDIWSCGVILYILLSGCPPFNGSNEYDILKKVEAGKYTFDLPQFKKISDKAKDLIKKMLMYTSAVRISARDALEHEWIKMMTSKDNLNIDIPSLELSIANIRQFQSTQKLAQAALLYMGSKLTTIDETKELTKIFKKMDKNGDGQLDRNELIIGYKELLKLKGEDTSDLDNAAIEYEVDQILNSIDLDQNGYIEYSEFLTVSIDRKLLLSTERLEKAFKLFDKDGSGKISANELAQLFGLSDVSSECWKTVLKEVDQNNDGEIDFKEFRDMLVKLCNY

Usually inhibition stands for the relative decrease from the control value, in per cent. Consider `COc1ccc(-c2ccc(NC(=O)c3ccccc3)cc2)cc1CN1CCCN(C)CC1`, for which the growth inhibition is 17% in test [1] and 92% (active) in test [4]. Besides, the inhibition in test [2] is 24%; in test [3] it was 3%. For the same compound, the result in test [5], in test [6], in test [7] and in test [8] was inactive.
With `COc1ccc2ncc(F)c([C@@H](O)CN3CCC(NCc4cc5c(cn4)OCS5)CC3)c2c1`, the growth inhibition in test [1] was 98% (active); in test [4], 103% (active). For the same compound, the inhibition in test [2] is 16%; in test [3], -2%. The outcome in test [5], in test [6], in test [7] and in test [8] was inactive.
With `OCc1ccc(-c2cncc(Nc3cccc(Cl)c3)c2)cc1`, the growth inhibition in test [1] was 100% (active); in test [4], 95% (active). Besides, the inhibition was 4% in test [2] and -3% in test [3]. For the same compound, the result in test [5], in test [6], in test [7] and in test [8] was inactive.
Turning to `NC(=O)c1cccc(C(=O)Nc2ccc(-c3cccc(-c4nc5ccc(F)cc5[nH]4)c3)cc2)c1`, the growth inhibition was 5% in test [1] and 94% (active) in test [4]. In addition, the inhibition in test [2] is 45%; in test [3], -5%. The outcome in test [5], in test [6], in test [7] and in test [8] was inactive.
Consider `CCCCCN1CCCN(Cc2cccc(NC(=O)c3ccc4ccccc4c3)c2)CC1`, for which the figures for the growth inhibition in test [1] and in test [4] were 16% and 86% (active), respectively. The inhibition is 27% in test [2] and -5% in test [3]. Also, the result in test [5], in test [6], in test [7] and in test [8] was inactive.
`O=C(/C=C/c1ccc(Cl)c(Cl)c1)NCCCCCN1CCC(C(=O)Nc2ccc3c(c2)OCO3)CC1`: the values for the growth inhibition in test [1] and in test [4] were -3% and 92% (active), respectively. Also, the values for the inhibition in test [2] and in test [3] were 18% and 4%, respectively. Besides, the outcome in test [5], in test [6], in test [7] and in test [8] was inactive.
Take `CO/C(=C\C=C\c1cc2cc(Cl)c(Cl)cc2[nH]1)C(=O)NCCCN1CC(C)N(C)CC1C` (stereo not drawn): the growth inhibition is 73% (active) in test [1] and 92% (active) in test [4]. In addition, the values for the inhibition in test [2] and in test [3] were 38% and -2%, respectively. Besides, the outcome in test [5], in test [6], in test [7] and in test [8] was inactive.
With `COc1ccc(C(=O)CC(=O)c2ccc(OC)cc2OC)c(OC)c1`, the growth inhibition in test [1] is -2%; in test [4] it was 98% (active). Besides, the inhibition in test [2] was 1%; in test [3], 2%. Also, the outcome in test [5], in test [6], in test [7] and in test [8] was inactive.
Regarding `COc1cc(NC(=O)c2cc3c(C)nn(-c4cccc(C(F)(F)F)c4)c3s2)cc(OC)c1OC`, the growth inhibition in test [1] is 50% (active); in test [4], 101% (active). Also, the inhibition was 0% in test [2] and 3% in test [3]. Further, the result in test [5], in test [6], in test [7] and in test [8] was inactive.
In the case of `O=C(Nc1ccc(-c2cccc(-c3nc4ccc(F)cc4[nH]3)c2)cc1)c1cnn2cccnc12`, the growth inhibition is 25% in test [1] and 98% (active) in test [4]. In addition, the inhibition was 10% in test [2] and -1% in test [3]. Further, the outcome in test [5], in test [6], in test [7] and in test [8] was inactive.
Consider `O=C1c2ccccc2CN1CCCN1CCC(Oc2ccc(F)cc2)CC1`, for which the results for the growth inhibition in test [1] and in test [4] were 1% and 97% (active), respectively. In addition, the inhibition in test [2] was 14%; in test [3], 3%. Besides, the outcome in test [5], in test [6], in test [7] and in test [8] was inactive.
As for `CC(C)C1C(O)=C(c2ccc3ccccc3c2)C(=O)N1Cc1cccc(F)c1` (stereo not drawn), the growth inhibition in test [1] was 82% (active); in test [4], 97% (active). In addition, the inhibition in test [2] and in test [3] was 3% throughout. The result in test [5], in test [6], in test [7] and in test [8] was inactive.
Consider `CCCCN(CCCC)CCCCCCNc1c2ccccc2nc2ccccc12`, for which the values for the growth inhibition in test [1] and in test [4] were 87% (active) and 95% (active), respectively. Further, the inhibition in test [2] was 49%; in test [3], 7%. The outcome in test [5], in test [6], in test [7] and in test [8] was inactive.
`O=S(=O)(NCCN1CCCC1)c1ccc(-c2ccc(CNCc3ccccc3)cc2)cc1F`: the growth inhibition in test [1] was 39%; in test [4], 83% (active). Further, the inhibition was 35% in test [2] and 4% in test [3]. For the same compound, the outcome in test [5], in test [6], in test [7] and in test [8] was inactive.
`Clc1ccc2c(NCCc3ccccn3)ccnc2c1`: the growth inhibition in test [1] was 72% (active); in test [4], 92% (active). Further, the inhibition in test [2] is 13%; in test [3], -1%. Moreover, the result in test [5], in test [6], in test [7] and in test [8] was inactive.
Turning to `CCCc1ccc(NC(=O)c2ccc(CN3CCCN(CC4CCCCC4)CC3)cc2)cc1`, the values for the growth inhibition in test [1] and in test [4] were 41% and 95% (active), respectively. Besides, the inhibition in test [2] was 49%; in test [3], -7%. For the same compound, the outcome in test [5], in test [6], in test [7] and in test [8] was inactive.
With `CC[C@H](NC(=O)c1c(CN2CCC(N3CCCCC3)CC2)c(-c2ccccc2)nc2cc(O)ccc12)c1ccccc1`, the results for the growth inhibition in test [1] and in test [4] were 13% and 94% (active), respectively. Moreover, the inhibition in test [2] is 15%; in test [3], 2%. For the same compound, the outcome in test [5], in test [6], in test [7] and in test [8] was inactive.
Regarding `COc1cc(CCNc2nc(NCc3ccccc3-c3ccccc3)nc(N3CCC(N)CC3)n2)ccc1O`, the figures for the growth inhibition in test [1] and in test [4] were 70% (active) and 100% (active), respectively. In addition, the inhibition in test [2] is 25%; in test [3], -4%. The result in test [5], in test [6], in test [7] and in test [8] was inactive.
For the compound `CC1(CCCCN2CCC(Cc3ccccc3)CC2)C(=O)Nc2ccccc21` (stereo not drawn), the growth inhibition in test [1] was 28%; in test [4], 100% (active). The inhibition in test [2] was 66% (active); in test [3] it was -8%. Also, the outcome in test [5], in test [6], in test [7] and in test [8] was inactive.
As for `O=[N+]([O-])c1cccc(CNC2CCN(Cc3ccc4ccccc4c3)CC2)c1`, the growth inhibition was 22% in test [1] and 100% (active) in test [4]. Moreover, the inhibition is 12% in test [2] and -3% in test [3]. Also, the outcome in test [5], in test [6], in test [7] and in test [8] was inactive.
On to `O=C(c1cc2nc3c(c(C(F)(F)F)n2n1)CCc1ccccc1-3)N1CCN2CCCC2C1` (stereo not drawn), for which the growth inhibition in test [1] was 3%; in test [4], 94% (active). Moreover, the inhibition in test [2] is -8%; in test [3] it was 0%. Besides, the result in test [5], in test [6], in test [7] and in test [8] was inactive.

(Values after PubChem BioAssay.)
